Source: PubChem BioAssay

Key:
[1] = test system: Human papillomavirus type 1a protein E7 (residues 44-93); assay: small molecules binding HPV E7 44-93 – biochemical, small-molecule microarray, residues 44-93, 635 nm fluorescence, primary screen (AID 1108); settings: fluorescence 635 nm, higher = more signal;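 further: E7 fragment applied at 1 µg/mL in TBST for 1 h at 4 C; score combines spot fluorescence with its signal to noise ratio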
[2] = hepatitis C replication reporter changes, two-sided – Huh7 cells, luciferase reporter, HCV replication inhibitor project, primary screen (AID 1109); settings: Huh7 HCV replicon luciferase reporter, 48 h; higher = more signal;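 further: huh7 hepatoma cells harbouring a luciferase neomycin HCV replicon reporter; luciferase luminescence as measure of HCV replicon replication; test concentration not given here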
[3] = molecular target: Left-right determination factor 2 (Homo sapiens) (UniProt O00292); assay: small molecules binding LEFTY2 protein – biochemical, small-molecule microarray, 635 nm fluorescence scan, primary screen (AID 1110); settings: higher = more signal
[4] = molecular target: Calmodulin-1 (Homo sapiens) (UniProt P0DP23); assay: small molecules binding calmodulin-1 with EGTA – biochemical, small-molecule microarray, Cy5-labelled CALM1, profiling panel (AID 1111); settings: Cy5-CALM1 binding fluorescence, higher = more signal;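 further: labelled calmodulin applied in Tris saline Tween buffer holding calcium plus EGTA and DTT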
[5] = molecular target: Calmodulin-1 (Homo sapiens) (UniProt P0DP23); assay: small molecules binding Ca-loaded calmodulin-1 – biochemical, small-molecule microarray, Cy5-labelled CALM1, plus calcium, artefact control for SMM control-protein annotation, profiling panel (AID 1112); settings: Cy5-CALM1 binding fluorescence, higher = more signal;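 further: score merges spot fluorescence with signal to noise from triplicate slides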
[6] = probe aWnt5a binding to arrayed compounds – biochemical, biotinylated probe, 635/667 nm fluorescence, primary screen (AID 1113); settings: small-molecule microarray, higher = more signal;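 further: score merges 667 nm fluorescence intensity with signal-to-noise per printed feature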
[7] = probe aShh binding to arrayed compounds – biochemical, biotinylated probe, 635/667 nm fluorescence, primary screen (AID 1114); settings: small-molecule microarray, higher = more signal;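 further: probe is biotin-labelled aShh protein from a stem cell growth factor screen; measures binding of labelled protein to compounds printed on the slide; score merges feature fluorescence at 667 nm with signal-to-noise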
[8] = probe aNog binding to arrayed compounds – biochemical, biotinylated probe, 635/667 nm fluorescence, primary screen (AID 1115); settings: small-molecule microarray, higher = more signal;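 further: probe is biotinylated aNog protein used at 0.15 µg/mL for 1 h at 4 C; z-score combines 667 nm fluorescence of each spot with its signal to noise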
[9] = molecular target: Torsin-1A-interacting protein 1 (Homo sapiens) (UniProt Q5JTV8); assay: compound microarray binding of lysate hLAP1 – cell lysate, small-molecule microarray, COS7 lysate, 635/667 nm fluorescence, primary screen (AID 1116); settings: 635 nm fluorescence, higher = more signal
[10] = molecular target: Alpha-bungarotoxin (Bungarus multicinctus) (UniProt P60615); assay: compounds binding labelled alpha-BTX control protein – biochemical, small-molecule microarray, Alexa647 label, 635/667 nm fluorescence, artefact control for SMM control protein annotation, profiling panel (AID 1117); settings: alpha-BTX-A647 binding fluorescence, higher = more signal
Alpha-bungarotoxin (Bungarus multicinctus), sequence (P60615 whole entry, looked up): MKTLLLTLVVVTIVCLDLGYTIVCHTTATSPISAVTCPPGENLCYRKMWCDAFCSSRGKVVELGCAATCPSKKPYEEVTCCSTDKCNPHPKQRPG

Left-right determination factor 2 (Homo sapiens), sequence (O00292 whole entry, looked up): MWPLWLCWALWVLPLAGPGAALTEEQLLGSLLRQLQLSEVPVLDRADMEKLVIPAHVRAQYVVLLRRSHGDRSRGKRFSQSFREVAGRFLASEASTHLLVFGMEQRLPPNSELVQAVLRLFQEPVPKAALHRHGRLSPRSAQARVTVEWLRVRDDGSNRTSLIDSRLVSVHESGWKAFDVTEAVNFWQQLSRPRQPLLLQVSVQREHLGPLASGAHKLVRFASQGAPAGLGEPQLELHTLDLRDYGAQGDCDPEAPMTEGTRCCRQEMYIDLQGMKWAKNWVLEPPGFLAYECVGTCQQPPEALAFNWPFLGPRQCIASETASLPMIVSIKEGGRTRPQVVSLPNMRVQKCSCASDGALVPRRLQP
Torsin-1A-interacting protein 1 (Homo sapiens), sequence (Q5JTV8 whole entry, looked up): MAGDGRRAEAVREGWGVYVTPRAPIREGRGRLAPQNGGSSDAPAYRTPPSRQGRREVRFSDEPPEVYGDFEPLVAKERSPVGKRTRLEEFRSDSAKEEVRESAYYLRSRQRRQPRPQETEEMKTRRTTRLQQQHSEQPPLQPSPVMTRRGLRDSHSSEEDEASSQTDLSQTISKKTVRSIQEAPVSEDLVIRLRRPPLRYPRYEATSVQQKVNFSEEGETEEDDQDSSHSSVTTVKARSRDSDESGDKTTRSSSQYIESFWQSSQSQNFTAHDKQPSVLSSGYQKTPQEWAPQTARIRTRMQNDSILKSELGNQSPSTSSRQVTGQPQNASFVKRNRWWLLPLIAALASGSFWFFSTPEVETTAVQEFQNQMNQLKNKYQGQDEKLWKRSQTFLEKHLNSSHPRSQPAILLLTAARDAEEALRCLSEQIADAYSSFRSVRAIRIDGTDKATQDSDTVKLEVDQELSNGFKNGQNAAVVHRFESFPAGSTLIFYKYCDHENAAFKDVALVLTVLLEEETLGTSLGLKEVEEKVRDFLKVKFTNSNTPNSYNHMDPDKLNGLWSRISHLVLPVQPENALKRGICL

Row | Compound | composite z-score [1] | z-score [2] | composite z-score [3] | composite z-score [4] | composite z-score [5] | composite z-score [6] | composite z-score [7] | composite z-score [8] | composite z-score [9] | composite z-score [10]
1 | CCCCC(=C=CC[C@@H](O)c1cccc(OCCO)c1)CCO | -0.333 | -0.165 | -0.125 | -0.494 | 0.181 | -0.18 | 0.0121 | -0.405 | 0.297 | 2.16
2 | CCOC(=O)C[C@H]1[C@H](OC(=O)c2ccc(C(=O)c3ccccc3)cc2)[C@@H](NC(=O)c2ccc3ccccc3c2)c2cc(OCCCO)ccc2N1C(=O)c1ccc2ccccc2n1 | 1.05 | -0.415 | 0.23 | 0.794 | -0.191 | -0.168 | -0.191 | -0.188 | 0.982 | 0.898
3 | COCCOC(=O)N1C(=O)[C@@]2(c3cc(C#CCCO)ccc31)[C@H](c1ccc(O)cc1)N1[C@H](c3ccccc3)[C@H](c3ccccc3)OC(=O)[C@H]1[C@@H]2C(=O)N1CCc2cc(OC)c(OC)cc2C1 | 1.41 | -0.561 | 1.14 | 0.422 | -0.0529 | 0.129 | -0.153 | 1.32 | 1.13 | 1.11
4 | COC(=O)[C@@]1(Cc2ccc(F)cc2)[C@H]2c3cc(C(=O)N(C)C)n(CCN4CCOCC4)c3C[C@H]2CN1C(=O)c1ccccc1 | 0.357 | 0.349 | 0.134 | 0.639 | -0.125 | 0.974 | 0.275 | 0.932 | 0.868 | 0.0194
5 | COCC(=C=CC[C@@H](O)c1cccc(OCCO)c1)C[C@@H](O)COCc1ccccc1 | 0.276 | -0.81 | -0.0586 | 1.8 | 1.35 | 0.284 | 0.0633 | -0.215 | 3.66 | 0.116
6 | COCC(=C=CC[C@@H](O)c1ccc(OCCO)cc1)C[C@@H](O)COCc1ccccc1 | 1.39 | -1.08 | 1 | 0.0268 | 0.473 | 0.0559 | 0.0611 | 0.629 | 0.319 | 0.0353
7 | COCCOC(=O)N1C(=O)[C@@]2(c3cc(C#CCCO)ccc31)[C@H](C(=O)N1CCN(c3ncccn3)CC1)[C@H]1C(=O)O[C@H](c3ccccc3)[C@H](c3ccccc3)N1[C@@H]2c1ccc(O)cc1 | 0.228 | -1.65 | 0.0272 | -0.444 | -0.559 | -0.0179 | 0.0074 | 1.01 | 0.894 | 1.85
8 | CC(C)C[C@@H]1NC(=O)C([C@@H](C)OCc2ccccc2)NC(=O)[C@@]23C(=O)N[C@@H](Cc4ccccc4)C2[C@H](C)[C@@]2(C)O[C@H]2C3/C=C/CC/C=C/CNC1=O (stereo not given in full) | 1.12 | -2.63 | 0.458 | -0.407 | -0.543 | -0.15 | -0.0064 | -0.24 | 0.0641 | -0.0687
9 | CC(C)[Si](C#CCCCC#N)(O[C@H](c1ccccc1)c1cn([C@H](C)c2ccccc2)nn1)C(C)C | 1.21 | -1.91 | 0.392 | -0.0129 | -0.0984 | -0.0924 | 0.318 | -0.262 | 0.137 | 0.18
10 | Cc1c(NC(=O)/C(C#N)=C/c2ccc(Cl)cc2)c(=O)n(-c2ccccc2)n1C | -0.648 | -0.871 | 0.119 | 1.14 | 0.629 | -0.0869 | -0.0503 | 0.486 | 1.58 | 0.766
11 | CC[C@H](C)C(=O)O[C@H]1CC[C@]2(C)C3=C(CCC2C1(C)C)[C@]1(C)CC[C@H]([C@H](C)CCCC(C)C)[C@@]1(C)CC3 (stereo not given in full) | 0.758 | -0.492 | 0.405 | -0.367 | -0.468 | -0.0462 | -0.0769 | -0.31 | 0.14 | 0.332
12 | CC(C)C(=C=CC[C@@H](O)c1cccc(OCCO)c1)CCO | 0.217 | 0.13 | 0.0381 | -0.203 | -0.136 | -0.154 | -0.229 | -0.273 | 0.393 | -0.529
13 | COCCCN1C(=O)[C@@]2(Cc3ccccc31)c1ccccc1C(=O)N(Cc1ccccc1OC)[C@H]2c1ccc(CO)cc1 | -0.739 | -0.185 | -0.283 | 0.0145 | -0.0984 | 0.0759 | -0.138 | 0.417 | 0.145 | 0.212
14 | COCCOC(=O)N1C(=O)[C@@]2(c3cc(C#CC4=CCCCC4)ccc31)[C@H](C(=O)N1CCN(c3ncccn3)CC1)[C@H]1C(=O)O[C@H](c3ccccc3)[C@H](c3ccccc3)N1[C@@H]2c1ccccc1OCCO | 1.38 | -1.9 | 0.419 | 0.936 | 0.473 | -0.0778 | -0.19 | -0.0845 | 0.961 | 0.903
15 | C=CCC(OC(C)=O)[C@@H]1[C@@H](N(Cc2ccc(-c3cccc(C(F)(F)F)c3)o2)C(=O)c2cccc3ccccc23)c2cc(OCCCO)ccc2N1C(=O)c1ccc2ccccc2c1 (stereo not given in full) | -0.423 | 0.0329 | -0.382 | -0.34 | 0.17 | -0.108 | -0.0709 | 0.0649 | 0.49 | 0.108
16 | CCCC[C@@H]1C[C@H]1[C@@H](NC(=O)c1ccc(C(F)(F)F)cc1)c1ccc(C(=O)OC)cc1 | 0.733 | -1.33 | 0.497 | 0.995 | 0.271 | 0.869 | 2.11 | 0.238 | 1.27 | 1.48
17 | COc1ccc(C(O)C2C=CC3C(=O)N(C)C(=O)C3N2Nc2ccc([N+](=O)[O-])cc2[N+](=O)[O-])cc1OCc1ccccc1 (stereo not given) | 1.39 | 0.714 | -0.0506 | 0.211 | -0.0482 | 0.112 | 0.28 | 1.38 | 0.527 | 1.5
